Results reported in PubChem BioAssay AID1645886 (National Center for Advancing Translational Sciences (NCATS), 2021).
About 260 (1.6%) of roughly 16,000 compounds were called active. Another 14% or so got no clear call; they are omitted. Calls come from the whole dose curve; as a rule, active = well fitted inhibition curve with a large enough effect; inconclusive = small, poorly fitted or top-dose-only effect; inactive = no such curve, though single readings can be large or run the other way. The entries come from a sample that favours actives as a whole. Some compounds were tested as several samples or in several runs, with calls that do not always agree.

The compounds below were run against Rap guanine nucleotide exchange factor 4 (Homo sapiens) (UniProt Q8WZA2) (assay: Validation qHTS for antagonist of cAMP-regulated guanine nucleotide exchange factor 4 (EPAC2)). Settings: EPAC2 Rap1B BODIPY-GDP exchange, fluorescence; series mostly up to 112 µM; activity, negative = inhibition: at the top concentration.
Sequence of Rap guanine nucleotide exchange factor 4 (Homo sapiens) (Q8WZA2 whole entry, looked up): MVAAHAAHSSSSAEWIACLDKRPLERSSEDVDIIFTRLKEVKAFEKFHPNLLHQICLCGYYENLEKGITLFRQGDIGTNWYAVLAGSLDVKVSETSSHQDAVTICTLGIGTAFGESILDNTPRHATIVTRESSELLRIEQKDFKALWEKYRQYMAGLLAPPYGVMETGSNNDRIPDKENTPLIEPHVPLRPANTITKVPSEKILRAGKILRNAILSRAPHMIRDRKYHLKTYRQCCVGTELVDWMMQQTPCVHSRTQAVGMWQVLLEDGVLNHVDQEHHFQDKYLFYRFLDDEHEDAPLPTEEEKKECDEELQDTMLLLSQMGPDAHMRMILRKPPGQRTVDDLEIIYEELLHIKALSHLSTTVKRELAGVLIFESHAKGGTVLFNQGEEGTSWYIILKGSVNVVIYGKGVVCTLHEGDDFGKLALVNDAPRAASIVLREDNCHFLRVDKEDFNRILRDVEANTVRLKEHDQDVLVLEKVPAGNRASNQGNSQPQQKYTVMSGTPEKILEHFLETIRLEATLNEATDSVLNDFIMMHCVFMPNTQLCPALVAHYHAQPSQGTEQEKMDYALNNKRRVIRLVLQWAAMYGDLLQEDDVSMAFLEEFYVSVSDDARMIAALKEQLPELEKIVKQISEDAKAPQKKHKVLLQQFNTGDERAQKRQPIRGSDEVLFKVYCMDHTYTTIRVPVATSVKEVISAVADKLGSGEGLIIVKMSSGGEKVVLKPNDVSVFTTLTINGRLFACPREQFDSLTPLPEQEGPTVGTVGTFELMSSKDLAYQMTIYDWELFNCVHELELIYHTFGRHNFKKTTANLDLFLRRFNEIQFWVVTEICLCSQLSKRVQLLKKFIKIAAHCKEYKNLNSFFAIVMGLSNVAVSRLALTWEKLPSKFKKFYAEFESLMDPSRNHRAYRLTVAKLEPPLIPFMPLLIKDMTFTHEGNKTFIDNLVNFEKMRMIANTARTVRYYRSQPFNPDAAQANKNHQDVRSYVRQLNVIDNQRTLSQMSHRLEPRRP
Description: Principle Investigator: Xiaodong Cheng Ph.D. The University of Texas Medical Branch, […], TX MLPCN Grant: NS066510 In multi-cellular eukaryotic organisms, the effects of cAMP are transduced by two ubiquitously-expressed intracellular cAMP receptors, the classic protein kinase A/cAMP-dependent protein kinase (PKA/cAPK) and the more recently discovered exchange protein directly activated by cAMP/cAMP-regulated guanine nucleotide exchange factor (EPAC/cAMP-GEF). Both PKA and EPAC are ubiquitously expressed in all tissues, and an increase in intracellular cAMP levels will lead to the activation of both PKA and EPAC. Therefore, careful dissections of the individual role and relative contribution of EPAC and PKA within the overall cAMP signaling in various model systems are critical for further elucidating the mechanism of cAMP signaling. To date no EPAC-specific antagonists and agonist, as well as isoform-specific agonists have been reported, and developing EPAC-specific pharmacological probes to determine the physiological functions that EPAC play in the overall cAMP-mediated signaling remains a major challenge within the research field. Furthermore, identified regulators of EPAC may lead to new mechanism-based therapeutic strategies specifically targeting the EPAC / cAMP-signaling components as EPAC has been implicated to play important roles in major human pathological conditions such as diabetes, heart disease, and cancer. This qHTS will be used to screen the Molecular Libraries Small Molecule Repository (MLSMR) as a concentration-titration series using the NCGC unique quantitative screening (qHTS) platform to find activators for EPAC1. In addition, this assay will also be used as a counterscreen for the EPAC2 qHTS. This fluorescent based assay is developed and validated for EPAC1 that measures exchange using EPAC effector Rap1 complex with BODIPY-GDP, a GDP analog with a tethered fluorophores. Activators are identified by monitoring the change in fluorescence signal as the exchanged free BODIPY-GDP has a reduced fluorescence compared to Rap1-bound BODIPY-GDP. Increase in signal (activation) is the desired outcome for the EPAC1 agonist while no activity in this assay is desired for the EPAC2 agonist counterscreen. Reference: [1] de Rooij, J., Zwartkruis, F. J., Verheijen, M. H., Cool, R. H., Nijman, S. M., Wittinghofer, A., and Bos, J.L. (1998) Nature 396, 474-477.
Briefly, three uL of reagents (100 nM EPAC2, 250 nM RAP1B-BODIPY-GDP, 50 uM GDP) were dispensed into a 1536-well Greiner black solid-bottom medium binding assay plate. Controls and test compounds (23 nL) were transferred to the plate via a Kalypsys pin tool equipped with a 1536-pin array. The plates were centrifuged at 1,000 rpm for 15 seconds followed by 5 minute incubation at room temperature. The assay plates were read at 5 minute intervals for 30 minutes in the ViewLux plate reader using 480nm excitation and 540nm emission filters. The results were normalized to the agonist positive control of 6.5 mM cAMP.
Note: nearly all actives have a fitted effect of over 40% in size.
Potency is the fitted concentration of half-maximal effect.

| Structure (SMILES) | activity, negative = inhibition | Potency |
| --- | --- | --- |
| CCNc1ncc2ncc(=O)n(CCc3ccccc3)c2n1 | -6.79% (inactive) |  |
| CC(=O)O[C@]1(C(C)=O)CC[C@H]2[C@@H]3CCC4=CC(=O)CC[C@]4(C)[C@@]3(F)[C@@H](O)C[C@@]21C | -8.39% (inactive) |  |
| Oc1cc2c(cc1O)CN(C(=S)NCCc1ccc(Cl)cc1)CCC2 |  | 56.2 µM (active) and inactive |
| O=C(c1cccc(F)c1)N1CCC2(CC1)CCN(c1ccccc1)CC2 | -18.3% (inactive) |  |
| COCCn1c(=O)c(-c2ccccc2)nc2cnc(N3CCOCC3)nc21 | -0.915% (inactive) |  |
| COc1ccccc1CNc1ncnc2ccc(-c3c(C)noc3C)cc12 | -16% (inactive) |  |
| Cc1ccc(-c2nn(CC(C)(C)C)c3ncnc(N)c23)cc1 | -16.1% (inactive) |  |
| COc1ccc(NC(=O)N2CC3(CCN(C(C)=O)CC3)C2)cc1 | -19.7% (inactive) |  |
| CCS(=O)(=O)N(C)[C@@H]1c2cc(C#N)ccc2OC(C)(C)[C@H]1O | -18.9% (inactive) |  |
| CN[C@@H]1[C@H](O[C@H]2[C@H](O[C@H]3[C@H](O)[C@@H](O)[C@H](N=C(N)N)[C@@H](O)[C@@H]3N=C(N)N)O[C@@H](C)[C@]2(O)CO)O[C@@H](CO)[C@H](O)[C@H]1O | -7.91% (inactive) |  |
| CC[N+](C)(CC)CCC[n+]1c(-c2ccccc2)c2cc(N)ccc2c2ccc(N)cc21 |  | 50.1 µM (active) |
| COc1cc(=O)n2c(c1C(=O)NC(C)c1ccco1)CCN(Cc1cc(C)cc(C)c1)CC2 (centres undefined) | 8.46% (inactive) |  |
| Cc1cnc(CNc2cc(-c3c(C)noc3C)ncn2)cn1 | -8.53% (inactive) |  |
| COc1ccc2c(=O)cc(-c3ccccc3)oc2c1O | -30.4% (inactive) |  |
| CC(=O)NC(=O)c1ccccc1O | 23.4% (inactive) |  |
| COc1ccc2[nH]cc(CCNc3nc(-c4cccc(NS(C)(=O)=O)c4)nc4ccccc34)c2c1 | -18.1% (inactive) |  |
| CC(C)NC(=O)N1CCC2(CC1)CCN(C(=O)c1cccn1C)CC2 | -21.4% (inactive) |  |
| COC(=O)c1c(OCc2ccc(F)cc2)cc(=O)n2c1CCN(Cc1ccc3cccnc3c1)CC2 | -20.7% (inactive) |  |
| Nc1nc2c(nc(Cl)n2C2OC(CO)C(O)C2O)c(=O)[nH]1 (centres undefined) | -5.51% (inactive) |  |
| NC1CCN(O)C1=O (centres undefined) | 9.16% (inactive) |  |
| CC1C(O)CC2C(C(=O)O)=CO[C@@H](O[C@H]3OC(CO)C(O)C(O)C3O)C21 (some centres undefined) | -1.93% (inactive) |  |
| CC1(C)OC2CC3C4CCC5=CC(=O)CCC5(C)C4(F)C(O)CC3(C)[C@]2(C(=O)CCl)O1 (some centres undefined) | -11.2% (inactive) |  |
| Nc1nc2c(ncn2[C@@H]2O[C@H](COP(=O)(O)OP(=O)(O)OP(=O)(O)O)[C@@H](O)C2O)c(=O)[nH]1 (some centres undefined) | 13.3% (inactive) |  |
| Cc1ccc(-c2ccnc(-n3ncc(C(=O)N(C)Cc4cccc5ncccc45)c3C3CC3)n2)o1 | 5.35% (inactive) |  |
| CC1O[C@@H](Oc2c(-c3ccc(O)c(O)c3)oc3cc(O)cc(O)c3c2=O)C(O)C(O)C1O (some centres undefined) | -13% (inactive) |  |
| COc1ccccc1CNc1ncnc2ccc(-c3ccc4c(c3)OCO4)cc12 | -17.6% (inactive) |  |
| NCCC(=O)c1ccccc1N | -11% (inactive) |  |

| Structure (SMILES) | activity, negative = inhibition | Potency |
| --- | --- | --- |
| COc1ccccc1-c1ccc(C(=O)N(C)C(C)c2ccon2)c(N2CCN(c3ccccc3F)CC2)n1 (centres undefined) | -16.9% (inactive) |  |
| O=C(Nc1cccc(F)c1)N1CC2(CCN(C(=O)c3csnn3)CC2)C1 | -28.5% (inactive) |  |
| Cc1nc2cnc(N3CCNCC3)nc2n(CCc2ccccc2)c1=O | -20.3% (inactive) |  |
| CC(=O)O[C@]1(C(C)=O)CC[C@H]2[C@@H]3C=C(C)C4=CC(=O)CC[C@]4(C)[C@H]3CC[C@@]21C | -0.525% [at 56.6 µM] (inactive) |  |
| Cn1c(=O)c(-c2ccccc2)nc2cnc(N3CCNCC3)nc21 | -20.6% (inactive) |  |
| CS(=O)(=O)N1CCC2(CC1)CN(c1ccncc1)C2 | -32.4% (inactive) |  |
| CC(=O)N1CCC2(CCCN(Cc3ccccc3)C2)CC1 |  | inactive |
| COC(=O)N1CCC2(CCCN(Cc3ccccc3OC)C2)CC1 | -12.2% (inactive) |  |
| N#Cc1ccc(CN2CCCC3(CCN(C(=O)c4ccco4)CC3)C2)cc1 | -18.6% (inactive) |  |
| COc1ccccc1-c1ccnc(-n2ncc(C(=O)NCCCN3CCOCC3)c2C)n1 | -2.97% (inactive) |  |
| COc1ccccc1CN1CC2(CCN(S(=O)(=O)c3ccccc3)CC2)C1 | -22.4% (inactive) |  |
| O=C(c1cn(CC2CCCN(Cc3cc4ccccc4s3)C2)nn1)N1CCCC1 (centres undefined) | -18.8% (inactive) |  |
| CC(C)=CCN1CCC2(CCc3ccccc32)CC1 | 4.49% (inactive) |  |
| FC(F)(F)c1cccc(-c2cn[nH]c2C2CCCN(Cc3cccn3-c3ccccn3)C2)c1 (centres undefined) | -16.2% (inactive) |  |
| CCOc1ccc2nc(N3CCCN(CCCn4cccn4)CC3)nc(C)c2c1 | -5.1% (inactive) |  |
| Cc1nnc(C(=O)NC(C)(C)c2nc(C(=O)NCc3ccc(F)cc3)c(O)c(=O)n2C)o1 | 13.2% (inactive) |  |
| COc1ccc(-n2c(=O)c(-c3cn(C)c4ccccc34)nc3cnc(OC)nc32)cc1 | -21.3% (inactive) |  |
| CCC1(C2CCN(Cc3cccnc3)CC2)NC(=O)N(CC2COc3ccccc3O2)C1=O (centres undefined) | -20.3% (inactive) |  |
| CN1CCC(=O)N([C@H](CO)Cc2ccccc2)CC1 | 1.88% (inactive) |  |
| COc1ccccc1C(=O)N[C@@H]1c2ccccc2C2(CCN(C(=O)c3csnn3)CC2)[C@H]1OC | -9.95% (inactive) |  |
| O=C(C(=O)N1CCOc2ccc(CN3CCN(Cc4ccccn4)CC3)cc2C1)c1ccccc1 | -2.87% (inactive) |  |
| Cc1oc(-c2cccc(NC(=O)c3ccccc3)c2)nc1CNC(=O)c1cnc2ccccn2c1=O | -3.94% (inactive) |  |
| N#Cc1ccccc1-c1ccc2ncnc(NCc3cccnc3)c2c1 | -5.3% (inactive) |  |
| O=c1c(O)c(Br)ccc2c(Br)c(O)c(O)c(O)c12 | 6.67% (inactive) |  |
| Nc1nc2[nH]c(=O)c(=O)[nH]c2c(=O)[nH]1 | -5.47% (inactive) |  |
| COC1(C2=NCCN2)COc2ccccc2O1 (centres undefined) | -22% (inactive) |  |
| O=C(/C=C/c1cccc(F)c1)NC1CC1 | 28.6% (inactive) |  |
